CRFBP-R2 block = blocks CRF-induced signaling of the CRF-BP/CRF-R2 complex. actives 0.59% (n = 350,000). HEK293 CRF-R2/CRF-BP, CRF-induced calcium fluorescence. inhibition, % at 11.8 µM. AID 588475;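 active = inhibition of the ligand-induced calcium signal above about 50% at the single tested concentration, limit read from the data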
CRFR2-BP ag = agonists of human CRF-binding protein/CRF-R2 receptor complex; HEK293 CRF-R2/CRF-BP, calcium dye fluorescence (FLIPR); percent of saturating CRF peptide response; activation, % at 13.2 µM; actives 0.46% (n = 350,000);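 active = activation of at least 50%, plus an integration ratio under a set limit after plate pattern correction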;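 also: plate controls were neutral control wells without compound for no effect and CRF at EC100 for full effect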
RTF Ca sens act = cardiac RTF calcium sensitization. IANBD-labeled TnC RTF fluorescence at EC20 calcium; 0% EC20 calcium, 100% full calcium. activation, % at 7.2 µM. P19429+P45379. actives 0.24% (n = 340,000). AID 493008;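 active = activation above the mean over all tested compounds plus 3 SD, cut at about 30% in these data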;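 also: rise in fluorescence read as greater calcium sensitivity of cardiac thin filaments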
RTF Ca sens inh = cardiac RTF calcium desensitization; P19429+P45379; IANBD-labeled cardiac RTF, Ca2+ fluorescence; inhibition, % at 7.15 µM; actives 0.12% (n = 340,000); AID 493244;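 active = inhibition above the mean inhibition of all tested compounds plus 3 SD, cut at about 17% in these data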;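 also: assay run at fixed EC70 calcium of 1.6 mM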
IDE inh = inhibits human insulin-degrading enzyme in HEK cells. FAbetaB cleavage, fluorescence polarization. inhibition, % at 5.59 µM. actives 0.41% (n = 320,000). AID 434962;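 active = percent inhibition above the average of all tested compounds plus 3 SD, set per screening campaign, cut at about 16% in these data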;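 also: IDE supplied by intact live HEK cells; FP after avidin binding of uncleaved biotin substrate so inhibition keeps polarization high; 0% = DMSO wells and 100% = 60 µM reference IDE inhibitor Ii1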
IDE act = boosts human insulin-degrading enzyme activity in HEK cells | actives 0.073% (n = 340,000) | AID 493087 | activation, % at 5.96 µM | FAbeta-B cleavage, fluorescence polarization; 0% vehicle, 100% cell-free pure enzyme wells | P14735;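 active = activation above the mean of all tested compounds plus 3 SD, set per screening campaign, cut at about 17% in these data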
The depositor's hits bear a star. Rows were chosen to be rich in hits. Some 1.5% of all compounds tested hit in one or more screens of this group.

How did NC(N)=N/N=C/c1ccc(Cl)c(Cl)c1 do in these assays?
CRFBP-R2 block: -15.0; CRFR2-BP ag: 0.5; IDE inh: -0.1

What do the screens show for `NS(=O)(=O)c1ccc(CCNC(=O)CNS(=O)(=O)c2cccc(Br)c2)cc1`?
CRFBP-R2 block: -11.6; CRFR2-BP ag: 0.5; RTF Ca sens act: -2.5; RTF Ca sens inh: -10.7; IDE inh: 0.4; IDE act: 4.2

How did CC(=O)c1ccc(NC(=O)Cn2cnc(S(=O)(=O)N3CCC(C)CC3)c2)cc1 do in these assays?
CRFBP-R2 block: 1.7; CRFR2-BP ag: 0.1; RTF Ca sens act: 7.4; RTF Ca sens inh: -6.0; IDE inh: 9.8; IDE act: -2.5

Results for NC(=O)COC(=O)c1cccc(S(=O)(=O)N2CCCCC2)c1 ?
CRFBP-R2 block: 85.6*; CRFR2-BP ag: 4.9; RTF Ca sens act: -5.8; RTF Ca sens inh: -4.7; IDE inh: -0.6; IDE act: 6.2

What do the screens show for `O=C(Cc1ccc(-n2c(=O)[nH]c3ccsc3c2=O)cc1)N1CCN(c2ccc(Cl)cc2)CC1`?
CRFBP-R2 block: 7.7; CRFR2-BP ag: 0.6; RTF Ca sens act: -2.5; RTF Ca sens inh: -15.4; IDE inh: 21.1*; IDE act: -14.7

How did CCN(c1ccc(N=Cc2c(O)n(Cc3ccc(OC)cc3)c(=O)c3ccccc23)cc1)C(C)C do in these assays?
CRFBP-R2 block: -98.7; CRFR2-BP ag: 126.9*; RTF Ca sens act: 418.1*; RTF Ca sens inh: -27.6; IDE act: 0.4

How did CCCCCNC1=CC(=O)CC(c2ccccc2)C1 (stereo unspecified) do in these assays?
CRFBP-R2 block: 81.3*; CRFR2-BP ag: -0.8; RTF Ca sens act: 0.3; RTF Ca sens inh: -2.6; IDE inh: 2.4; IDE act: 2.7

How did CSc1ncc(Cl)c(C(=O)Nc2ccc(S(=O)(=O)N3CCOCC3)cc2)n1 do in these assays?
CRFBP-R2 block: 90.0*; CRFR2-BP ag: -1.2; RTF Ca sens act: -3.4; RTF Ca sens inh: -5.7; IDE inh: 1.9; IDE act: 1.1

Results for CCOc1ccc(NC(=O)CSc2ncn[nH]2)cc1 ?
CRFBP-R2 block: 2.4; CRFR2-BP ag: -0.7; RTF Ca sens act: -3.6; RTF Ca sens inh: 3.7; IDE inh: 4.0; IDE act: 2.0

What do the screens show for `COc1ccc(C(=O)NCCCNC(=O)c2cnccn2)cc1`?
CRFBP-R2 block: 0.3; CRFR2-BP ag: 0.0; RTF Ca sens act: -2.5; RTF Ca sens inh: 4.8; IDE inh: -1.6; IDE act: -0.8

What do the screens show for `CCOC(=O)C1=C(COC(=O)C(CC)Oc2ccccc2)NC(=O)NC1C` (stereo unspecified)?
CRFBP-R2 block: 11.8; CRFR2-BP ag: -2.1; RTF Ca sens act: -5.7; RTF Ca sens inh: 0.1; IDE inh: 2.2; IDE act: 3.0

How did NC(=O)c1ccccc1OCC(=O)N1CCc2ccccc2C1 do in these assays?
CRFBP-R2 block: -9.2; CRFR2-BP ag: 1.5; RTF Ca sens act: 3.7; RTF Ca sens inh: -9.6; IDE inh: 2.2; IDE act: -0.3

What do the screens show for `CC(C)OC(=O)c1cc(C(=O)c2cc(F)ccc2O)coc1=N`?
CRFBP-R2 block: -19.5; CRFR2-BP ag: -0.3; RTF Ca sens act: 4.9; RTF Ca sens inh: 3.0; IDE inh: -5.5; IDE act: 0.1

What do the screens show for `COc1ccc2nc(N3CCC(O)CC3)c(C#N)cc2c1`?
CRFBP-R2 block: 6.6; CRFR2-BP ag: 51.5*; RTF Ca sens act: 11.4; RTF Ca sens inh: -10.0; IDE inh: 5.0; IDE act: 1.9

What do the screens show for `O=C(Nc1cccnc1)c1ccc(-c2ccc(Cl)cc2)o1`?
CRFBP-R2 block: 57.1*; CRFR2-BP ag: -0.9; RTF Ca sens act: 2.7; RTF Ca sens inh: -2.9; IDE inh: 5.2; IDE act: -1.0

How did COc1ccc(C(CC(=O)O)c2ccc3c(c2)OCO3)cc1 (stereo unspecified) do in these assays?
CRFBP-R2 block: 94.1*; CRFR2-BP ag: 1.1; RTF Ca sens act: -2.4; RTF Ca sens inh: 1.4; IDE inh: 1.7; IDE act: 2.9

Results for CCN(CC)C(=S)Oc1ccc(Cl)cc1Cl ?
CRFBP-R2 block: 1.1; CRFR2-BP ag: -1.1; RTF Ca sens act: -4.9; RTF Ca sens inh: -19.1; IDE inh: -2.6; IDE act: 0.5

What do the screens show for `O=C(O)CN1C(=O)/C(=C\c2cccc(OC(=O)c3ccco3)c2)SC1=S`?
CRFBP-R2 block: 9.4; CRFR2-BP ag: -0.2; RTF Ca sens act: -4.2; RTF Ca sens inh: 1.7; IDE inh: 1.0; IDE act: 0.7

What do the screens show for `O=C(CCSc1ccc(Br)cc1)Nc1cccnc1`?
CRFBP-R2 block: 110.2*; CRFR2-BP ag: -1.0; RTF Ca sens act: 0.0; RTF Ca sens inh: 6.3; IDE inh: 7.9; IDE act: -3.4

How did Cc1ccc2oc(=O)n(CC(=O)OCCC(C)C)c2c1 do in these assays?
CRFBP-R2 block: -0.7; CRFR2-BP ag: 0.1; RTF Ca sens act: 9.8; RTF Ca sens inh: -2.4; IDE inh: 7.5; IDE act: 3.8

What do the screens show for `CCN1/C(=C/c2ccc3cccc(C)c3[n+]2CC)Sc2ccccc21`?
CRFBP-R2 block: -296.7; CRFR2-BP ag: 205.1*; RTF Ca sens act: 13.5; RTF Ca sens inh: -67.8; IDE inh: 53.1*; IDE act: -63.1

How did COc1cc(NC(=O)CSc2nc3[nH]ncc3c(=O)n2-c2ccccc2C)cc(OC)c1OC do in these assays?
CRFBP-R2 block: -6.7; CRFR2-BP ag: -1.5; RTF Ca sens act: -2.5; RTF Ca sens inh: -8.1; IDE inh: 4.3; IDE act: 4.1

How did N#C/C(=C\c1ccc(-c2ccc(C(=O)O)cc2)o1)C(=O)NCC1CCCO1 (stereo unspecified) do in these assays?
CRFBP-R2 block: 3.3; CRFR2-BP ag: 1.7; RTF Ca sens act: -0.7; RTF Ca sens inh: 5.5; IDE inh: 2.7; IDE act: 5.3

What do the screens show for `CCOc1ccc([C@@H]2CC=C(C(=O)O)CN2S(=O)(=O)c2ccc(C)cc2)cc1`?
CRFBP-R2 block: 9.4; CRFR2-BP ag: -0.9; RTF Ca sens act: -3.5; RTF Ca sens inh: -4.1; IDE inh: -2.4; IDE act: -6.5

How did COc1ccc(O)c(/C=C2/SC(=S)N(Cc3ccccc3)C2=O)c1 do in these assays?
CRFBP-R2 block: -74.5; CRFR2-BP ag: 73.8*; RTF Ca sens act: 80.9*; RTF Ca sens inh: -56.0; IDE inh: 14.0; IDE act: -5.8

Results for O=C(CCN1C(=O)/C(=C\c2ccccc2F)SC1=S)N1CCOCC1 ?
CRFBP-R2 block: 14.3; CRFR2-BP ag: 1.1

Results for O=C(NCCc1ccccc1)c1cccc2c1C(=O)N(C1CCCCC1)C2 ?
CRFBP-R2 block: 15.3; CRFR2-BP ag: 2.1; RTF Ca sens act: -0.7; RTF Ca sens inh: -1.4; IDE inh: -3.9; IDE act: 6.0
